# Assay results as given in the supplement of paper PMC6992640.
# ± gives the standard deviation of the averaged measurements.
# How the values were obtained:
# Experiment in all cases: cell viability (% of vehicle); higher = less cytotoxic
# Conditions in all cases: 10 µM; 72 h
# HCI01 = system: HCI01 (cells of a triple-negative basal-like breast cancer xenograft)
# HCI03 = system: HCI03 (cells of an ER-positive luminal breast cancer xenograft)
# HCI09 = system: HCI09 (cells of a triple-negative luminal androgen receptor type breast cancer xenograft)
# HCI11 = system: HCI11 (cells of an ER-positive luminal breast cancer xenograft)
# HCI13 = system: HCI13 (cells of an ER-positive luminal breast cancer xenograft)
# HCI16 = system: HCI16 (cells of a triple-negative basal-like breast cancer xenograft)
# UCD52 = system: UCD52 (cells of a triple-negative basal-like breast cancer xenograft)
# WHIM2 = system: WHIM2 (cells of a triple-negative basal-like breast cancer xenograft)
# WHIM30 = system: WHIM30 (cells of a triple-negative basal-like breast cancer xenograft)
# 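Also: PDX cells carrying CMV promoter-driven luciferase, viability read as total photon flux per second by IVIS imaging following D-luciferin, vehicle control 0.1% DMSO.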
Compound,cell viability (HCI01),cell viability (HCI03),cell viability (HCI09),cell viability (HCI11),cell viability (HCI13),cell viability (HCI16),cell viability (UCD52),cell viability (WHIM2),cell viability (WHIM30)
CCC(CO)NCCNC(CC)CO.Cl.Cl (configuration not stated) [Ethambutol HCl],98.6 ± 2.4,122,102 ± 7.8,103,146 ± 15,102,86.7 ± 3,93.4 ± 21,153 ± 7.2
COc1ccccc1Oc1c(NS(=O)(=O)c2ccc(C(C)(C)C)cc2)nc(-c2ncccn2)nc1OCCO [Bosentan],110 ± 16,95.1,71.1 ± 21,86.4,83.7 ± 5.7,104,111 ± 2.8,114 ± 36,114 ± 3.2
CN(CC/C=C1C2=CC=CC=C2C=CC3=CC=CC=C3\1)C.Cl [Cyclobenzaprine HCl],98.1 ± 17,95.1,73.5 ± 0.81,84.5,131 ± 4.4,92.3,76.4 ± 0.93,89.6 ± 14,89.9 ± 1.5
Cc1ccccc1N1C(=O)c2cc(S(N)(=O)=O)c(Cl)cc2NC1C (configuration not stated) [Metolazone],121 ± 18,129,98.5 ± 8.3,57.9,132 ± 16,198,107 ± 1.9,103 ± 6.2,127 ± 13
NC(=O)c1cn(Cc2c(F)cccc2F)nn1 [Rufinamide],93.3 ± 16,137,106 ± 14,99.1,103 ± 10,106,96.9 ± 3.1,93.3 ± 18,124 ± 1.8
O=C(O)CCC(=O)O.O=C(OC1CN2CCC1CC2)N1CCc2ccccc2C1c1ccccc1 (configuration not stated) [Solifenacin succinate],90.4 ± 10,107,91.8 ± 7,86.9,118 ± 9.5,104,57.36 ± 0.49,76.8 ± 2.9,87.6 ± 3.7
CC(C)(C)NCC(O)COc1cccc2c1CCC(O)=N2.Cl (configuration not stated) [Carteolol HCl],96.4 ± 13,144,97.3 ± 14,110,123 ± 1.9,115,114 ± 3.5,87.3 ± 17,116.5 ± 0.86
Cc1cc(=O)[nH]c(=S)[nH]1 [Methylthiouracil],97.2 ± 29,119,94.7 ± 16,93.8,119 ± 2.5,115,92.7 ± 7.9,80.6 ± 8.1,139 ± 5.5
CC(=O)C1CCC2C3CCC4=CC(=O)CCC4(C)C3CCC12C (configuration not stated) [Progesterone],160 ± 12,108,77.8 ± 41,90.6,154 ± 6.9,113,88.9 ± 3.9,148 ± 41,123 ± 16
CC(=O)OCC(CCn1cnc2cnc(N)nc21)COC(C)=O [Famciclovir],112 ± 17,114,93.4 ± 4.1,96.3,123 ± 7.6,136,85.3 ± 8.4,106 ± 7.2,114 ± 2.1
Nc1nc(=O)c2ncn(COCCO)c2[nH]1 [Acyclovir],103 ± 7.2,107,55.9 ± 49,113,154 ± 13,87.8,91.1 ± 11,96 ± 2.8,108 ± 19
O=C(O)c1cc(=O)[nH]c(=O)[nH]1 [Orotic acid],90.2 ± 12,100,88.5 ± 22,93.2,85.7 ± 3.8,120,93.6 ± 9.7,102.1 ± 0.24,76.6 ± 5.3
O=C(O)/C=C/c1ccc(O)c(O)c1 [Caffeic acid],88 ± 6.6,115,107 ± 24,93.3,89.9 ± 9.4,137,97.2 ± 6,86.5 ± 20,89.4 ± 2.4
O=C(O)C1=CC(=NNc2ccc([O-])c(C(=O)[O-])c2)C=CC1=O.[Na+].[Na+] [Olsalazine Sodium],123 ± 2.4,108,127 ± 47,102,120 ± 30,88.2,91.8 ± 7.2,86.8 ± 7.9,112 ± 7.4
CC(=O)[N-]S(=O)(=O)c1ccc(N)cc1.[Na+] [Sulfacetamide Sodium],98.2 ± 1.3,86.1,87.3 ± 15,104,96.8 ± 5.9,79.7,72.9 ± 1.1,85.757 ± 0.01,109 ± 3.1
Cc1ncc([N+](=O)[O-])n1CC(O)CCl (configuration not stated) [Ornidazole],94.9 ± 14,115,96 ± 7.9,83.2,111 ± 18,105,85.1 ± 4.3,88.1 ± 8.4,108 ± 10
Oc1c(Br)cc(Br)c2cccnc12 [Broxyquinoline],81.5 ± 50,89.1,25.5 ± 7.7,98.1,34.3 ± 4.1,122,72.8 ± 42,146 ± 60,98 ± 4.2
Nc1c(CC(=O)[O-])cccc1C(=O)c1ccc(Br)cc1.[Na+] [Bromfenac Sodium],134 ± 34,104,82.1 ± 13,103,76.6 ± 16,96.2,89 ± 4,132 ± 25,111 ± 6.5
